35 compounds from PubChem BioAssay can be followed below.

Structures are written as SMILES. The source made the active and inactive calls.

For this experiment, the system named is XIP peptide (Xip251-270) binding. Nature of the experiment: XIP fragment 251-270 binding compounds – biochemical, small-molecule microarray, fluorescence 635/667 nm, 0.1 µg/mL protein, primary screen (AID 1182). As to conditions: fluorescent protein binding, 635 nm, higher = more signal, called active from +8 up or from −8 down.
`CO[C@H]1COC(=O)CC=C[C@H](C)COC(=O)[C@@H](OCc2ccccc2)C=C[C@@H]1C`: the composite z-score is 0.225 (inactive).
Regarding `CCN1C(C)=C(C(=O)OC)[C@@H](c2ccccc2)N2C(=O)[C@@]3(C(=O)OC)O[C@@]12[C@@H]1C(=O)N(c2ccccc2)C(=O)[C@@H]13`, the composite z-score is 0.357 (inactive).
The value for `C#CCCCON=C1C[C@@H](O)[C@@H](O)[C@@H]2[C@@H]3C(=O)N(Cc4ccc5c(c4)OCO5)C(=O)[C@@H]3CC[C@H]12` was 0.892 (inactive).
The value for `COc1cc([C@@H]2N[C@H](C(=O)O)Cc3c2[nH]c2ccccc32)cc(OC)c1OC` was -0.374 (inactive); that for `CO[C@H]1COC(=O)[C@H](C)COC(=O)[C@H](Cc2ccccc2)NC(=O)CC=C[C@H]1C` was -0.454 (inactive); that for `CO[C@@H]1COC(=O)[C@H](C)NC(=O)CC=C[C@@H](C)[C@H](NS(=O)(=O)c2ccc(C)cc2)COC(=O)CC=C[C@@H]1C` was -0.44 (inactive).
In the case of `O=C(O)[C@@H]1Cc2c([nH]c3ccccc23)[C@@H](c2ccccc2)N1`, the composite z-score was 0.0176 (inactive).
Under `CO[C@H]1COC(=O)CC=C[C@H](C)[C@@H](OC)COC(=O)[C@H](Cc2ccccc2)NC(=O)CC=C[C@@H]1C` stands -0.254 (inactive); under `C[C@@H]1NC(=O)CC=C[C@@H](C)[C@@H]2C=C[C@H](O)[C@@H](COC(=O)[C@H](C)NC(=O)CC=C[C@@H](C)[C@@H]3C=C[C@H](O)[C@@H](COC1=O)O3)O2`, -0.217 (inactive); under `CCC(=O)[C@]12O[C@@]3([C@@H]4C(=O)OCC[C@@H]41)N(CC)C(C)=C(C(=O)OC)[C@@H](c1ccccc1)N3C2=O`, 0.592 (inactive).
For the compound `CO[C@H]1COC(=O)CC=C[C@@H](C)COC(=O)[C@@H](C)NC(=O)CC=C[C@@H]1C`, the composite z-score was 0.89 (inactive).
Under `C=CCc1cccc([C@@H]2[C@@H](C)CC[C@H]3C(=O)N4[C@H](c5cccc(CC=C)c5)[C@@H](C)CC[C@H]4C(=O)N23)c1` stands 0.718 (inactive); under `CCN1C(C)=C(C(=O)OC)[C@@H](c2ccccc2)N2C(=O)[C@@]3(C(=O)OC)O[C@@]12[C@@H]1C(=O)N(C)C(=O)[C@@H]13`, 1.38 (inactive); under `CO[C@H]1COC(=O)[C@@H](OCc2ccccc2)C=C[C@H](C)[C@@H](OC)COC(=O)[C@H](OCc2ccccc2)C=C[C@@H]1C`, -1.11 (inactive).
Under `CO[C@H]1COC(=O)[C@H](CCSC)NC(=O)CC=C[C@@H](C)COC(=O)[C@@H](OCc2ccccc2)C=C[C@@H]1C` stands 0.786 (inactive); under `CO[C@H]1COC(=O)[C@H](C)NC(=O)CC=C[C@@H](C)[C@H](NS(=O)(=O)c2ccc(C)cc2)COC(=O)CC=C[C@@H]1C`, -0.132 (inactive).
The value for `CCC(=O)[C@]12O[C@@]3([C@@H]4C(=O)OCC[C@@H]41)N(Cc1ccccc1)C(C)=C(C(=O)OC)[C@@H](c1ccccc1)N3C2=O` was 0.195 (inactive).
Turning to `CO[C@@H]1COC(=O)[C@H](COCc2ccccc2)NC(=O)CC=C[C@@H](C)[C@H](OC)COC(=O)[C@H](COCc2ccccc2)NC(=O)CC=C[C@H]1C`, the composite z-score was 0.271 (inactive).
In the case of `Cc1ccc(S(=O)(=O)N[C@H]2COC(=O)CC=C[C@H](C)COC(=O)N[C@@H](C)C(=O)CC=C[C@@H]2C)cc1`, the composite z-score was -0.478 (inactive).
For `C[C@@H]1C=CCC(=O)OC[C@H]2O[C@@H](C=C[C@@H]2O)[C@H](C)C=CCC(=O)OC[C@H]2O[C@H]1C=C[C@@H]2O`, the composite z-score was 0.424 (inactive).
For the compound `COc1cccc([C@@H]2[C@@H](C)CC[C@H]3C(=O)N(C)[C@@H](C(C)C)C(=O)N23)c1`, the composite z-score was -0.297 (inactive).
The value for `CC(=O)Nc1ccc([C@H]2[C@H](C)CC[C@H]3C(=O)N4[C@@H](CC[C@@H](C)[C@@H]4c4ccc(NC(C)=O)cc4)C(=O)N32)cc1` was 1.46 (inactive); that for `C[C@@H]1CC[C@H]2C(=O)N3[C@@H](CC[C@@H](C)[C@@H]3c3cccc(N4CCOCC4)c3)C(=O)N2[C@H]1c1cccc(N2CCOCC2)c1` was 0.66 (inactive); that for `COc1cccc([C@@H]2[C@@H](C)CC[C@H]3C(=O)N4[C@H](c5cccc(OC)c5)[C@@H](C)CC[C@H]4C(=O)N23)c1` was -0.142 (inactive).
In the case of `C[C@H]1COC(=O)[C@H](Cc2ccccc2)NC(=O)[C@@H](C)COC(=O)[C@H](Cc2ccccc2)NC1=O`, the composite z-score was 0.767 (inactive).
The value for `CO[C@@H]1COC(=O)[C@@H]2CCCN2C(=O)CC=C[C@@H](C)[C@H](OC)COC(=O)[C@@H]2CCCN2C(=O)CC=C[C@H]1C` was 0.284 (inactive); that for `CO[C@@H]1COC(=O)[C@H](C)NC(=O)CC=C[C@@H](C)[C@H](OC)COC(=O)[C@H](C)NC(=O)CC=C[C@H]1C` was -0.479 (inactive); that for `COC(=O)C1=C(C)N(Cc2ccccc2)c2c(C(=O)OC)c(C(=O)OC)c(C(=O)OC)c(=O)n2[C@@H]1c1ccccc1` was 0.17 (inactive).
As for `COc1cccc([C@H]2N[C@H](C(=O)O)CC[C@@H]2C)c1`, the composite z-score is 0.253 (inactive).
The value for `CO[C@H]1COC(=O)CC=C[C@H](C)[C@@H](OC)COC(=O)CC=C[C@@H]1C` was 0.878 (inactive); that for `CCN1C(C)=C(C(=O)OC)[C@@H](c2ccccc2)N2C(=O)[C@](O)(C(=O)OC)[C@@H](c3ccccc3)C(C(C)=O)=C12` was -0.192 (inactive).
Take `CO[C@H]1COC(=O)[C@H](Cc2ccccc2)NC(=O)CC=C[C@@H](C)[C@H](OC)COC(=O)CC=C[C@@H]1C`: the composite z-score is -0.707 (inactive).
The value for `CO[C@@H]1COC(=O)CC=C[C@H](C)COC(=O)[C@H](Cc2ccccc2)NC(=O)CC=C[C@H]1C` was 0.717 (inactive); that for `C[C@@H]1CC[C@H]2C(=O)N3CCC[C@H]3C(=O)N2[C@H]1c1ccc(Br)cc1` was 0.557 (inactive).
The value for `C[C@@H]1CC[C@H]2C(=O)N3[C@@H](CC[C@@H](C)[C@@H]3c3cccc(N4CCOCC4)c3)C(=O)N2[C@H]1c1cccc(Br)c1` was 0.806 (inactive).
